# Results reported in paper PMC7862700, “An all-to-all approach to the identification of sequence-specific readers for epigenetic DNA modifications on cytosine”.
# Experiments:
# Assay in all cases: DAPPL (digital affinity profiling via proximity ligation, sequencing); 10 mM Tris-HCl pH 7.5, 50 mM NaCl, 1 mM DTT, 4% glycerol, room temperature, 30 min; GST-TFs on glutathione beads, 16-mer random dsDNA library, 0.1% formaldehyde crosslink after washing; high values mean tight binding
# FLI1 = target: T1, FLI1 (Homo sapiens, UniProt Q01543 1-452); conditions: protein: recombinant; tags: N-terminal GST; dsDNA, one strand shown
# T1 sequence: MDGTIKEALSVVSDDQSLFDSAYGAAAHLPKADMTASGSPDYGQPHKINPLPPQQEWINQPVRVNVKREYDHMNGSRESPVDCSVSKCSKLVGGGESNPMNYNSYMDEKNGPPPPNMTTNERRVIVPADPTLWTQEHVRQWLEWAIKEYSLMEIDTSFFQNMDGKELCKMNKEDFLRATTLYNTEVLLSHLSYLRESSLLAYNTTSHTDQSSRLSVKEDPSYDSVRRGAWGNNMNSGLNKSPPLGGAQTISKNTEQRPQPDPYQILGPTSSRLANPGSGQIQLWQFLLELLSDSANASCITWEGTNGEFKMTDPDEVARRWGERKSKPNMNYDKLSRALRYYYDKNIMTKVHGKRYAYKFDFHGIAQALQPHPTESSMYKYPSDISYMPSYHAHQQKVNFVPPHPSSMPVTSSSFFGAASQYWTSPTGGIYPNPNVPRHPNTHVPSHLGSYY
# How it was run: (§1)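 Human transcription factors carrying a GST fusion were produced in yeast, bound to glutathione beads, tagged with DNA barcodes and pooled together with a tag-only sample. Each pool was held with 200 nmole of a random double-stranded 16-mer DNA library in Tris/NaCl/DTT/glycerol buffer for 30 min at room temperature, then washed, crosslinked in 0.1% formaldehyde, proximity-ligated with BsaI/T4 ligase (1 h, 37 °C), PCR-amplified and sequenced on an Illumina NextSeq500. Binding signal is the read frequency of each hexamer for a given factor divided by its frequency in the tag-only sample.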
# ELK1 = target: T2, ELK1 (Homo sapiens, UniProt P19419 1-428); conditions: protein: recombinant; tags: N-terminal GST; dsDNA, one strand shown
# T2 sequence: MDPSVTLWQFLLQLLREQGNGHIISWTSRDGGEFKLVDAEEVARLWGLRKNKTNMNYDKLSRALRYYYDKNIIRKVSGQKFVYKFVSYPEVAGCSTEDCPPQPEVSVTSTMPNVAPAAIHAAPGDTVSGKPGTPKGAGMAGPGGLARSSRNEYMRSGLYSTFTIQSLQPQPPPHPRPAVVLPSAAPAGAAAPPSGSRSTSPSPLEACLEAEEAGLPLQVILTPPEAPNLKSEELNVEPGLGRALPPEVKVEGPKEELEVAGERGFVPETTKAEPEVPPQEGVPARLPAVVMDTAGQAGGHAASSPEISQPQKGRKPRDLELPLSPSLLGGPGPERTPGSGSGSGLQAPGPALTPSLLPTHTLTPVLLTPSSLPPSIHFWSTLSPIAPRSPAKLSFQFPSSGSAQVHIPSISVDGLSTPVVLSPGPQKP
# How it was run: as §1
# GABPA = target: T3, GABPA (Homo sapiens, UniProt Q06546 1-454); conditions: protein: recombinant; tags: N-terminal GST; dsDNA, one strand shown
# T3 sequence: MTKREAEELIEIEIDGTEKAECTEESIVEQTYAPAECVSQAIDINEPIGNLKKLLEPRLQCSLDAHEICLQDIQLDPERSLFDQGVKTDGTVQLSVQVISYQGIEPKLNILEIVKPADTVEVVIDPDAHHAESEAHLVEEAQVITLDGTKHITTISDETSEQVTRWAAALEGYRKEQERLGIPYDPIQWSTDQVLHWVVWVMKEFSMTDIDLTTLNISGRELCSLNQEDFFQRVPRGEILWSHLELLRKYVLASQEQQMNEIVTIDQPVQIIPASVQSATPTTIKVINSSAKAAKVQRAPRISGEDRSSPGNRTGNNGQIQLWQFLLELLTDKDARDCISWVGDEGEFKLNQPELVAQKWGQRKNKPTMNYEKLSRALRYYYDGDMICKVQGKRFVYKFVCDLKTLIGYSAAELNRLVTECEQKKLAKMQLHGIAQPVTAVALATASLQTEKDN
# How it was run: as §1
# ERG = target: T4, ERG (Homo sapiens, UniProt P11308 1-479); conditions: protein: recombinant; tags: N-terminal GST; dsDNA, one strand shown
# T4 sequence: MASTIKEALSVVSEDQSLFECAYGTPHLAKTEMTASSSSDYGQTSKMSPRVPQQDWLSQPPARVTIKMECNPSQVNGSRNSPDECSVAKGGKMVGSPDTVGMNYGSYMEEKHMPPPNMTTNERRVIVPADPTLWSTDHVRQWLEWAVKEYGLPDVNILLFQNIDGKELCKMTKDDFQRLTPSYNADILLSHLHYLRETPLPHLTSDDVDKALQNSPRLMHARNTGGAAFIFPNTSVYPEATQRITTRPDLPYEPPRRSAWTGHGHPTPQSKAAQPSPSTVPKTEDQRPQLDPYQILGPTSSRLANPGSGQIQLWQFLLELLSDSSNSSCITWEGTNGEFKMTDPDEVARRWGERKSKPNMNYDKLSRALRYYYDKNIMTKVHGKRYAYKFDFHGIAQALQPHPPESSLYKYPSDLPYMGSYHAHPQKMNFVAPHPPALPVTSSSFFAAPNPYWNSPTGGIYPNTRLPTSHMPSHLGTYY
# How it was run: as §1
# ELF1 = ELF1 (Homo sapiens, UniProt P32519 1-619); conditions: protein: recombinant; tags: N-terminal GST; dsDNA, one strand shown
# How it was run: as §1
# EHF = target: T5, EHF (Homo sapiens, UniProt Q9NZC4 1-300); conditions: protein: recombinant; tags: N-terminal GST; dsDNA, one strand shown
# T5 sequence: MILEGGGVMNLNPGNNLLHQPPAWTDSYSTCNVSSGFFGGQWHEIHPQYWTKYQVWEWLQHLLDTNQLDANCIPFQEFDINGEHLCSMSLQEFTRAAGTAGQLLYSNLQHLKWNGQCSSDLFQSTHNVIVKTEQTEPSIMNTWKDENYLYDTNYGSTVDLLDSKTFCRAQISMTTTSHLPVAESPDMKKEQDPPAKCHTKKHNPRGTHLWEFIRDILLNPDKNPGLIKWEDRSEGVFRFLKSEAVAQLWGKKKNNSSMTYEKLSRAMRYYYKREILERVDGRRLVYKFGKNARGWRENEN
# How it was run: as §1
# SPI1 = SPI1 (Homo sapiens, UniProt P17947 1-270); conditions: protein: recombinant; tags: N-terminal GST; dsDNA, one strand shown
# How it was run: as §1
# SPIB = SPIB (Homo sapiens, UniProt Q01892 1-262); conditions: protein: recombinant; tags: N-terminal GST; dsDNA, one strand shown
# How it was run: as §1
# ELK3 = target: T6, ELK3 (Homo sapiens, UniProt P41970 1-407); conditions: protein: recombinant; tags: N-terminal GST; dsDNA, one strand shown
# T6 sequence: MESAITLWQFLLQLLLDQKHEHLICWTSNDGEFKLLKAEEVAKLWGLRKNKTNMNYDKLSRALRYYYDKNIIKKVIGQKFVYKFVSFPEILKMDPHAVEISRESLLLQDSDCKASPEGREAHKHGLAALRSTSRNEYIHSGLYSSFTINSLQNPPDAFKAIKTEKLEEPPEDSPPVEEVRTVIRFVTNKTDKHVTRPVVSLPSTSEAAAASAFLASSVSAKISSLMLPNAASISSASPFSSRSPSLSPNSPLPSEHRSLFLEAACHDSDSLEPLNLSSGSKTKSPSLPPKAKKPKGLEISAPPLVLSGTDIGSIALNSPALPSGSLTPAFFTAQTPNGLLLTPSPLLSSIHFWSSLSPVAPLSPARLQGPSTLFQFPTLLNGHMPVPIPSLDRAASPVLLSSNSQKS
# How it was run: as §1
# FEV = target: T7, FEV (Homo sapiens, UniProt Q99581 1-238); conditions: protein: recombinant; tags: N-terminal GST; dsDNA, one strand shown
# T7 sequence: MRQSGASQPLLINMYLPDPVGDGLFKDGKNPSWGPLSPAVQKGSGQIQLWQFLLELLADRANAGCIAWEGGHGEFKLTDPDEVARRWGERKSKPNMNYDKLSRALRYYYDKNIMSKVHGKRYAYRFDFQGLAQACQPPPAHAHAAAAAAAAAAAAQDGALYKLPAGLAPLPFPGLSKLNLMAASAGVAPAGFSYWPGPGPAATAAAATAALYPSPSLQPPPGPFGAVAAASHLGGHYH
# How it was run: as §1
# ETV5 = ETV5 (Homo sapiens, UniProt P41161 1-510); conditions: protein: recombinant; tags: N-terminal GST; dsDNA, one strand shown
# How it was run: as §1
# HSF1 = HSF1 (Homo sapiens, UniProt Q00613 1-529); conditions: protein: recombinant; tags: N-terminal GST; chain copies: 3; dsDNA, one strand shown
# How it was run: as §1
# SPIC = target: T8, SPIC (Homo sapiens, UniProt Q8N5J4 1-248); conditions: protein: recombinant; tags: N-terminal GST; dsDNA, one strand shown
# T8 sequence: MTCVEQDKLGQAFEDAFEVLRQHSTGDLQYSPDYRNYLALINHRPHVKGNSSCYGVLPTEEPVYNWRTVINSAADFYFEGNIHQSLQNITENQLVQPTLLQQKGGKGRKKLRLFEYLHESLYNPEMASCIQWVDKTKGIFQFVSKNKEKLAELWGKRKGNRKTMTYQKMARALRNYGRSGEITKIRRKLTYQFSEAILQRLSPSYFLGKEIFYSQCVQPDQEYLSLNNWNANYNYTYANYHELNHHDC
# How it was run: as §1
# ELF4 = ELF4 (Homo sapiens, UniProt Q99607 1-663); conditions: protein: recombinant; tags: N-terminal GST; dsDNA, one strand shown
# How it was run: as §1
# ELK4 = target: T9, ELK4 (Homo sapiens, UniProt P28324-2 1-405); conditions: protein: recombinant; tags: N-terminal GST; dsDNA, one strand shown
# T9 sequence: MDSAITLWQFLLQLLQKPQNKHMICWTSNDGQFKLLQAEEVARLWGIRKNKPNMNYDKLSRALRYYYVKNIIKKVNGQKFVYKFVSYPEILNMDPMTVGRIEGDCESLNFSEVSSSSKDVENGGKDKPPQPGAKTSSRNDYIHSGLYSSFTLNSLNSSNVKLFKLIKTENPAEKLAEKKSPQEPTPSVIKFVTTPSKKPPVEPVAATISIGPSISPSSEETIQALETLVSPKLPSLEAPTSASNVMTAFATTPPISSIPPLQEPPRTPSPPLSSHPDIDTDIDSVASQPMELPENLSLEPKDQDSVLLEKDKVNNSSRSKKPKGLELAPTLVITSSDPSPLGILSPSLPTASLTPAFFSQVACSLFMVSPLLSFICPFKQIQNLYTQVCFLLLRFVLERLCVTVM
# How it was run: as §1
# ETV2 = target: T10, ETV2 (Homo sapiens, UniProt O00321 1-342); conditions: protein: recombinant; tags: N-terminal GST; dsDNA, one strand shown
# T10 sequence: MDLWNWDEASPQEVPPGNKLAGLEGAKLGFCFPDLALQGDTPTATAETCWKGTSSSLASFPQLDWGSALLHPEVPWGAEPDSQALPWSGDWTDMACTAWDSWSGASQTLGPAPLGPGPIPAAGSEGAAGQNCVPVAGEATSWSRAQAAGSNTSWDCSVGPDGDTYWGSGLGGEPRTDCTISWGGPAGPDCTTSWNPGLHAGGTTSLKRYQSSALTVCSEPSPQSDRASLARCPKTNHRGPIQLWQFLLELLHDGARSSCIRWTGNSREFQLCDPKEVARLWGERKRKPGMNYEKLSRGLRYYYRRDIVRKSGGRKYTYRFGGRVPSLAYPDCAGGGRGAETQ
# How it was run: as §1
# ELF3 = target: T11, ELF3 (Homo sapiens, UniProt P78545 1-371); conditions: protein: recombinant; tags: N-terminal GST; dsDNA, one strand shown
# T11 sequence: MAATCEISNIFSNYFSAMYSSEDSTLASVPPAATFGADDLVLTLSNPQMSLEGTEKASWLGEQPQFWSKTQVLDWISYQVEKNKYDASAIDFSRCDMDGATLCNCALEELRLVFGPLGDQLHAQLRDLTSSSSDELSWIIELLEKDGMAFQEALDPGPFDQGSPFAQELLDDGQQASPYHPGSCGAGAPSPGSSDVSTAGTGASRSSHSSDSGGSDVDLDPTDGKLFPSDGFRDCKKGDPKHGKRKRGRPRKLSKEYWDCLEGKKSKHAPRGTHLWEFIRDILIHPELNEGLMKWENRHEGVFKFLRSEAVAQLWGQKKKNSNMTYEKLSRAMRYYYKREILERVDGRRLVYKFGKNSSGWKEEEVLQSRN
# How it was run: as §1
# CRX = CRX (Homo sapiens, UniProt O43186 1-299); conditions: protein: recombinant; tags: N-terminal GST; dsDNA, one strand shown
# How it was run: as §1
# ETV1 = ETV1 (Homo sapiens, UniProt P50549 1-477); conditions: protein: recombinant; tags: N-terminal GST; dsDNA, one strand shown
# How it was run: as §1
# Sequence of ELF4 (Q99607 whole entry): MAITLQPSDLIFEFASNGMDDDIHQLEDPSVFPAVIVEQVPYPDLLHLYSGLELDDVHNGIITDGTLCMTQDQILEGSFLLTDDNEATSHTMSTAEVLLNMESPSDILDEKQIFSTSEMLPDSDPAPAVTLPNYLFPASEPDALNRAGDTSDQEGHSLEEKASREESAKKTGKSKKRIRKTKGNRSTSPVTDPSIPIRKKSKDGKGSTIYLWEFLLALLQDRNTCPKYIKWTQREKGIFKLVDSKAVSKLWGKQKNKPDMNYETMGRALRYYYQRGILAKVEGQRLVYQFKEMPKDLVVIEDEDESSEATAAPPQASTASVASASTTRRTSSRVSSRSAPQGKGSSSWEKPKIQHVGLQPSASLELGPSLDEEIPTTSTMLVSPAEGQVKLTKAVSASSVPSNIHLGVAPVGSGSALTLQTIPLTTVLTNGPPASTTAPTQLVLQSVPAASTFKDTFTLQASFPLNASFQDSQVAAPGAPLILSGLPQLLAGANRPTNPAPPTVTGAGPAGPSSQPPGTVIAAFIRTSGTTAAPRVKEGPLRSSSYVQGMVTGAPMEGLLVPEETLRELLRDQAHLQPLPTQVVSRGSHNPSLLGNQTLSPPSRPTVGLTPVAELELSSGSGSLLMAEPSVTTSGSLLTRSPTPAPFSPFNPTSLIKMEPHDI
# Sequence of ETV1 (P50549 whole entry): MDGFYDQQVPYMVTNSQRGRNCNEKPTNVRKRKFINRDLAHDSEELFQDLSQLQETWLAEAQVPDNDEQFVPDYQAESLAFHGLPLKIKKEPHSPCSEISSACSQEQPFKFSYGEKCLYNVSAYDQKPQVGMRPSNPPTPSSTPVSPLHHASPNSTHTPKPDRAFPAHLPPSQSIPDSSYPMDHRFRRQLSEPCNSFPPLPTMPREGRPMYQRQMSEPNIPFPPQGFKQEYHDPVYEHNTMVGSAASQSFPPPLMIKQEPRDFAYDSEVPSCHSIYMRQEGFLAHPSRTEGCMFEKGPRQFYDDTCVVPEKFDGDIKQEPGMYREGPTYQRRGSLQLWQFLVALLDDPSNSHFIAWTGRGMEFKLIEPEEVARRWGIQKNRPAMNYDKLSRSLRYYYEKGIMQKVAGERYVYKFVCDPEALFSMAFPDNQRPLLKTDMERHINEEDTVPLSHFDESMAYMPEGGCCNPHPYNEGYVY
# Sequence of SPIB (Q01892 whole entry): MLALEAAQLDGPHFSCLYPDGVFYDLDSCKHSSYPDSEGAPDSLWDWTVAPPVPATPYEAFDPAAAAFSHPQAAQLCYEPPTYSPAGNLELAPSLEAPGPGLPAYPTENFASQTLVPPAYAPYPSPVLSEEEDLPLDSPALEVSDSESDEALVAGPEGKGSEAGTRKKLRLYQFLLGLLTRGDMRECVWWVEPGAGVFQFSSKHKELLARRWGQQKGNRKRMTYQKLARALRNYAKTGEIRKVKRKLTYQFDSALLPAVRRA
# Sequence of HSF1 (Q00613 whole entry): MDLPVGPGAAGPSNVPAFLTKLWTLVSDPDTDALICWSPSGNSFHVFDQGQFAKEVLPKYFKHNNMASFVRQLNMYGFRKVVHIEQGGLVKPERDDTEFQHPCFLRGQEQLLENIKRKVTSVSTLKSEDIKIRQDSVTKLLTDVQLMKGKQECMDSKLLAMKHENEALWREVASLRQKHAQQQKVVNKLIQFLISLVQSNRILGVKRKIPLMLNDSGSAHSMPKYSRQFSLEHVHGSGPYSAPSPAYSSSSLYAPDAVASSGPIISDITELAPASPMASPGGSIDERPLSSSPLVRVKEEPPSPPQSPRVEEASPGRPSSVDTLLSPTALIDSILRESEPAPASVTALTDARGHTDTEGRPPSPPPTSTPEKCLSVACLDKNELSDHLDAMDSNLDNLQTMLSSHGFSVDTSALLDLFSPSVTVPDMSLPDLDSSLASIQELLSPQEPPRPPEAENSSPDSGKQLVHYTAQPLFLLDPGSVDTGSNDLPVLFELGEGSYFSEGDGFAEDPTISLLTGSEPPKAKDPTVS
# Sequence of ELF1 (P32519 whole entry): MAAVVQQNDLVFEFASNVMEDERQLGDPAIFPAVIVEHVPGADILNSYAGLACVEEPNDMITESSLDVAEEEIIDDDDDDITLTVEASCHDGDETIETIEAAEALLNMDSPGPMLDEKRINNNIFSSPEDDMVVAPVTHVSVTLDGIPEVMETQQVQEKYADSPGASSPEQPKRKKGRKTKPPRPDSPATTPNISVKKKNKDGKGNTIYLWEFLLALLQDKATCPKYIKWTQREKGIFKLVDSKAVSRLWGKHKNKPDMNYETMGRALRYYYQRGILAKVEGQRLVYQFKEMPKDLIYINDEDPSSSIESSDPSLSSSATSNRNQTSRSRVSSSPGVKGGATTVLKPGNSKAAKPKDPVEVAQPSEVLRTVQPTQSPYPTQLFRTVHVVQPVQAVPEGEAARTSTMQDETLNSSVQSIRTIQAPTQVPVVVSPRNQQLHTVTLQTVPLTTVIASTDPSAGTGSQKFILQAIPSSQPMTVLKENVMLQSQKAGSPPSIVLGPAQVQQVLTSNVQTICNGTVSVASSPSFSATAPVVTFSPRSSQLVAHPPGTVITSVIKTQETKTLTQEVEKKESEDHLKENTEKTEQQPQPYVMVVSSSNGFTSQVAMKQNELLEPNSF
# Sequence of ETV5 (P41161 whole entry): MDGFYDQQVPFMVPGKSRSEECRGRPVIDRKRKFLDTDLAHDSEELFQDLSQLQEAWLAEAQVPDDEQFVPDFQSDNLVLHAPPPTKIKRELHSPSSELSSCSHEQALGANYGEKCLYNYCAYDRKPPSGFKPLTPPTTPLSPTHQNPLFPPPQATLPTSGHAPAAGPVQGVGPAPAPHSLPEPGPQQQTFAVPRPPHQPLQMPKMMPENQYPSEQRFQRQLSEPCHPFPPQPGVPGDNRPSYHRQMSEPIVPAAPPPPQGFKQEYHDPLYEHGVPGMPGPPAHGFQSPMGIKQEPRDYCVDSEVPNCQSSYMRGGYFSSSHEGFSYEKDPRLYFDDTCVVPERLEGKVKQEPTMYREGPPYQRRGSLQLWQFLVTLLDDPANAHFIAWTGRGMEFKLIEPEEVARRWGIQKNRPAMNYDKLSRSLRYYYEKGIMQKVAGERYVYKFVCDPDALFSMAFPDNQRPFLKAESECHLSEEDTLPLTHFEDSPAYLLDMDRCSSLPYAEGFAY
# Sequence of CRX (O43186 whole entry): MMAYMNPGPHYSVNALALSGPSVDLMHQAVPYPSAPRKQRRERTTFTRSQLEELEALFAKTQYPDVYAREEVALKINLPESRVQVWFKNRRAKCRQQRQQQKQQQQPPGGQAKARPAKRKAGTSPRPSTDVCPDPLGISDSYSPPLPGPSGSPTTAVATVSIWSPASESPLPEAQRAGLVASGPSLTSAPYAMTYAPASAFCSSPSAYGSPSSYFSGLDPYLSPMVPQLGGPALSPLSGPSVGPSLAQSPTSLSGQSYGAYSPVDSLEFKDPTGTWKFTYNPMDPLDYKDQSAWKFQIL
sequence,measurement,setting,value
ATCGAC,binding signal,FLI1,"1.13 fold enrichment (6-mer frequency, TF over GST control)"
same,binding signal,ELK1,"1.11 fold enrichment (6-mer frequency, TF over GST control)"
same,binding signal,GABPA,"1.17 fold enrichment (6-mer frequency, TF over GST control)"
same,binding signal,ERG,"1.1 fold enrichment (6-mer frequency, TF over GST control)"
same,binding signal,ELF1,"1.24 fold enrichment (6-mer frequency, TF over GST control)"
same,binding signal,EHF,"1.12 fold enrichment (6-mer frequency, TF over GST control)"
same,binding signal,SPI1,"1.15 fold enrichment (6-mer frequency, TF over GST control)"
same,binding signal,SPIB,"1.11 fold enrichment (6-mer frequency, TF over GST control)"
same,binding signal,ELK3,"1.27 fold enrichment (6-mer frequency, TF over GST control)"
same,binding signal,FEV,"1.12 fold enrichment (6-mer frequency, TF over GST control)"
same,binding signal,ETV5,"1.25 fold enrichment (6-mer frequency, TF over GST control)"
same,binding signal,HSF1,"1.16 fold enrichment (6-mer frequency, TF over GST control)"
same,binding signal,SPIC,"1.13 fold enrichment (6-mer frequency, TF over GST control)"
same,binding signal,ELF4,"1.21 fold enrichment (6-mer frequency, TF over GST control)"
same,binding signal,ELK4,"1.26 fold enrichment (6-mer frequency, TF over GST control)"
same,binding signal,ETV2,"1.23 fold enrichment (6-mer frequency, TF over GST control)"
same,binding signal,ELF3,"1.14 fold enrichment (6-mer frequency, TF over GST control)"
same,binding signal,CRX,"1.11 fold enrichment (6-mer frequency, TF over GST control)"
same,binding signal,ETV1,"1.16 fold enrichment (6-mer frequency, TF over GST control)"
